The panel holds about 83,000 compounds, 20% with a hit somewhere; the sample as a whole holds those more often.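 Each cell line was grown in a 96-well plate and treated with one concentration of compound for 48 hours. Values below 10 were considered active.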 The source made the active and inactive calls.
What was measured:
Assay in all cases: NCI-60 one-dose screen, 48 h (100 = growth as untreated, 0 = no growth, -100 = all killed)
Settings in all cases: 10 µM unless noted
SR leukemia = tested on: SR leukemia
RPMI-8226 leukemia = tested on: RPMI-8226 leukemia
OVCAR-8 ovarian = tested on: OVCAR-8 ovarian
OVCAR-5 ovarian = tested on: OVCAR-5 ovarian
OVCAR-4 ovarian = tested on: OVCAR-4 ovarian
SK-OV-3 ovarian = tested on: SK-OV-3 ovarian
IGROV1 ovarian = tested on: IGROV1 ovarian
OVCAR-3 ovarian = tested on: OVCAR-3 ovarian
HS 578T breast = tested on: HS 578T breast
NCI/ADR-RES ovarian = tested on: NCI/ADR-RES ovarian

Measured: growth

Cc1[nH]c(=O)[nH]c(=O)c1CCSSCCc1c(C)[nH]c(=O)[nH]c1=O
inactive: SR leukemia 79.6% | RPMI-8226 leukemia 104% | OVCAR-8 ovarian 107% | OVCAR-5 ovarian 110% | OVCAR-4 ovarian 117% | SK-OV-3 ovarian 103% | IGROV1 ovarian 99.8% | OVCAR-3 ovarian 117% | HS 578T breast 142% | NCI/ADR-RES ovarian 104%

CCN(CC)c1ccc(N=C2C=CC(=O)C=C2NC(C)=O)cc1
inactive: SR leukemia 110% | RPMI-8226 leukemia 89.8% | OVCAR-8 ovarian 94% | OVCAR-5 ovarian 108% | OVCAR-4 ovarian 104% | SK-OV-3 ovarian 86.9% | IGROV1 ovarian 96.7% | OVCAR-3 ovarian 74.2% | HS 578T breast 104% | NCI/ADR-RES ovarian 105%

CN1CCC[C@@H]1CCO[C@](C)(c1ccccc1)c1ccc(Cl)cc1
inactive: SR leukemia 59.7% | RPMI-8226 leukemia 70.4% | OVCAR-8 ovarian 88.1% | OVCAR-5 ovarian 73.6% | OVCAR-4 ovarian 75.6% | SK-OV-3 ovarian 73.9% | IGROV1 ovarian 63.6% | OVCAR-3 ovarian 100% | HS 578T breast 80.9% | NCI/ADR-RES ovarian 76.5%

CCN(CC)CCSc1ncnc2c1cnn2-c1ccc(S(N)(=O)=O)cc1
inactive: SR leukemia 57% | RPMI-8226 leukemia 98.2% | OVCAR-8 ovarian 83.5% | OVCAR-5 ovarian 112% | OVCAR-4 ovarian 106% | SK-OV-3 ovarian 108% | IGROV1 ovarian 96.5% | OVCAR-3 ovarian 84.4% | HS 578T breast 103% | NCI/ADR-RES ovarian 85.2%

COc1ccc2nc(N/N=C(\C)c3ccccn3)cc(C)c2c1
inactive: OVCAR-5 ovarian 20% | OVCAR-4 ovarian 14.8% | SK-OV-3 ovarian 15.8% | NCI/ADR-RES ovarian 12.4%
active: SR leukemia -40.9% | RPMI-8226 leukemia -25.1% | OVCAR-8 ovarian 0.111% | IGROV1 ovarian -44.1% | OVCAR-3 ovarian -78.5% | HS 578T breast 6.09%

C[C@@H]1CN(c2nc3c(cc2F)c(=O)c(C(=O)O)cn3C(C)(C)C)C[C@H](C)N1
inactive: SR leukemia 115% | RPMI-8226 leukemia 114% | OVCAR-8 ovarian 94.8% | OVCAR-5 ovarian 109% | OVCAR-4 ovarian 104% | SK-OV-3 ovarian 105% | IGROV1 ovarian 121% | OVCAR-3 ovarian 104% | HS 578T breast 67.2% | NCI/ADR-RES ovarian 80.6%

CN(C)c1ccc(-c2nc3ncc(Br)cc3o2)cc1
inactive: SR leukemia 94.4% | RPMI-8226 leukemia 74% | OVCAR-8 ovarian 99.6% | OVCAR-5 ovarian 100% | OVCAR-4 ovarian 113% | SK-OV-3 ovarian 94.8% | IGROV1 ovarian 17% | OVCAR-3 ovarian 112% | HS 578T breast 97.2% | NCI/ADR-RES ovarian 88.4%

CCOC(=O)/C=C1/SC(=Nc2ccc(C#N)cc2)N(Cc2ccco2)C1=O
inactive: OVCAR-8 ovarian 54.2% | OVCAR-5 ovarian 37.4% | OVCAR-4 ovarian 51.2% | SK-OV-3 ovarian 91.7% | IGROV1 ovarian 26.3% | OVCAR-3 ovarian 17.9% | HS 578T breast 65.4% | NCI/ADR-RES ovarian 40.9%
active: SR leukemia 0.973% | RPMI-8226 leukemia -33.8%

COC(=O)[C@H](Cc1cn(C)cn1)NC(=O)[C@@H](NC(=O)Nc1cc(C(F)(F)F)cc(C(F)(F)F)c1)C(C)C
active: SR leukemia -33.5% [100 µM] | RPMI-8226 leukemia -42.9% [100 µM] | OVCAR-8 ovarian -80% [100 µM] | OVCAR-5 ovarian -96.1% [100 µM] | OVCAR-4 ovarian -96.5% [100 µM] | SK-OV-3 ovarian -100% [100 µM] | IGROV1 ovarian -70.9% [100 µM] | OVCAR-3 ovarian -97.3% [100 µM] | HS 578T breast 0.492% [100 µM] | NCI/ADR-RES ovarian -21.6% [100 µM]

CC(=O)c1ccc(NS(=O)(=O)c2ccc([N+](=O)[O-])cc2)cc1
inactive: SR leukemia 83.8% | RPMI-8226 leukemia 101% | OVCAR-8 ovarian 106% | OVCAR-5 ovarian 98.2% | OVCAR-4 ovarian 112% | SK-OV-3 ovarian 95.7% | IGROV1 ovarian 107% | OVCAR-3 ovarian 108% | HS 578T breast 115% | NCI/ADR-RES ovarian 109%

c1ccc(COc2ccc(Nc3ncnc4c3cnn4-c3ccccc3)cc2)cc1
inactive: SR leukemia 91.9% | RPMI-8226 leukemia 96.5% | OVCAR-8 ovarian 113% | OVCAR-5 ovarian 98.9% | OVCAR-4 ovarian 91.3% | SK-OV-3 ovarian 108% | IGROV1 ovarian 100% | OVCAR-3 ovarian 113% | HS 578T breast 109% | NCI/ADR-RES ovarian 107%

CSc1nc(N)c2c(n1)N(C)C=NS2(=O)=O
inactive: SR leukemia 102% | RPMI-8226 leukemia 103% | OVCAR-8 ovarian 102% | OVCAR-5 ovarian 93.7% | OVCAR-4 ovarian 108% | SK-OV-3 ovarian 117% | IGROV1 ovarian 119% | OVCAR-3 ovarian 122% | HS 578T breast 118% | NCI/ADR-RES ovarian 103%

Cc1ccc2nc3c(n2c1)C(=O)C(=O)c1ccccc1-3
active: SR leukemia -44.5% | RPMI-8226 leukemia -51.9% | OVCAR-8 ovarian -68.1% | OVCAR-5 ovarian -74% | OVCAR-4 ovarian -98.4% | SK-OV-3 ovarian -90.9% | IGROV1 ovarian -49.1% | OVCAR-3 ovarian -82.5% | HS 578T breast -15.6% | NCI/ADR-RES ovarian -3.7%

Cc1ccc(/C=C(/C#N)n2nnc3ncccc32)cc1
inactive: SR leukemia 15.2% | OVCAR-4 ovarian 25.7% | SK-OV-3 ovarian 14.2% | IGROV1 ovarian 19.3%
active: RPMI-8226 leukemia 7.18% | OVCAR-8 ovarian -1.49% | OVCAR-5 ovarian -20.3% | OVCAR-3 ovarian -15% | HS 578T breast 0.782% | NCI/ADR-RES ovarian 2.09%

COc1ccc(-n2cnc3cc(C(=O)N4CCCCC4)ccc32)cc1
inactive: SR leukemia 94.9% | RPMI-8226 leukemia 101% | OVCAR-8 ovarian 100% | OVCAR-5 ovarian 93.1% | OVCAR-4 ovarian 100% | SK-OV-3 ovarian 99.5% | IGROV1 ovarian 112% | OVCAR-3 ovarian 108% | HS 578T breast 100% | NCI/ADR-RES ovarian 107%

Nc1ccccc1C#Cc1ccccc1C#Cc1ccc(OCCCCCCOc2ccc(C#Cc3ccccc3C#Cc3ccccc3N)cc2)cc1
active: IGROV1 ovarian -7.54%
inactive: SR leukemia 94.7% | RPMI-8226 leukemia 94% | OVCAR-8 ovarian 95.6% | OVCAR-5 ovarian 90.7% | OVCAR-4 ovarian 105% | SK-OV-3 ovarian 92.5% | OVCAR-3 ovarian 109% | HS 578T breast 113% | NCI/ADR-RES ovarian 93%

Nc1nc(Nc2ccccc2SSc2ccccc2Nc2nc(N)nc(-c3ccc(I)cc3)n2)nc(-c2ccc(I)cc2)n1
inactive: SR leukemia 13.9% | RPMI-8226 leukemia 61.4% | OVCAR-8 ovarian 60.2% | OVCAR-5 ovarian 84.9% | OVCAR-4 ovarian 107% | SK-OV-3 ovarian 116% | IGROV1 ovarian 50.3% | OVCAR-3 ovarian 94.1% | HS 578T breast 89.1% | NCI/ADR-RES ovarian 49.6%

CCCCCCCCCCNCCSS(=O)(=O)O
inactive: SR leukemia 52.1% | RPMI-8226 leukemia 98.2% | OVCAR-8 ovarian 65.9% | OVCAR-5 ovarian 103% | OVCAR-4 ovarian 102% | SK-OV-3 ovarian 84.8% | IGROV1 ovarian 91.2% | OVCAR-3 ovarian 72.3% | HS 578T breast 52.1% | NCI/ADR-RES ovarian 83.7%

NS(=O)(=O)c1cc(C2(O)NC(=O)c3ccccc32)ccc1Cl (stereo not given)
inactive: SR leukemia 91.9% | RPMI-8226 leukemia 93.2% | OVCAR-8 ovarian 103% | OVCAR-5 ovarian 99.1% | OVCAR-4 ovarian 112% | SK-OV-3 ovarian 108% | IGROV1 ovarian 97.1% | OVCAR-3 ovarian 123% | HS 578T breast 118% | NCI/ADR-RES ovarian 107%

C=CCN(/C=C/CN(CC=C)CC=C)CC=C
inactive: SR leukemia 85.3% | RPMI-8226 leukemia 95.8% | OVCAR-8 ovarian 95.8% | OVCAR-5 ovarian 104% | OVCAR-4 ovarian 91.7% | SK-OV-3 ovarian 103% | IGROV1 ovarian 96.3% | OVCAR-3 ovarian 105% | HS 578T breast 109% | NCI/ADR-RES ovarian 107%

Oc1ccc(/C=N/Nc2nc3ccccc3s2)c(O)c1
inactive: RPMI-8226 leukemia 37.4% | OVCAR-8 ovarian 26.6% | OVCAR-5 ovarian 47.1% | OVCAR-4 ovarian 21.5% | IGROV1 ovarian 22.3% | OVCAR-3 ovarian 18.6% | HS 578T breast 49.2% | NCI/ADR-RES ovarian 17.7%
active: SR leukemia 6.63% | SK-OV-3 ovarian 8.68%

Source: PubChem BioAssay (NCI)
